Among the data in PubChem BioAssay (EPA / NIEHS) are outcome and AC50 values, retold here.

Active and inactive are the calls of the source. The calls were made as follows: active = hit-call score of the fitted dose curve at least 0.9, where 1 is the maximum; inactive = score below 0.9.

Read-out in the assay: Collagen III, COL3A1 (gene 1281)
Kind of assay: BSK_hDFCGF_CollagenIII: BioMAP Diversity Plus: hDFCGF Assay for Collagen III Biomarker Activity (AID 2283056). To be noted: primary human foreskin fibroblasts; actives raise or lower the signal. Summed up: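 Human foreskin primary fibroblasts were exposed to test chemicals for 24 h, after which collagen III was quantified by ELISA. Activity was fitted bidirectionally against DMSO as negative control and baseline.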
Regarding `CCN(Cc1cccc(S(=O)(=O)O)c1)c1ccc(C(=C2C=CC(=[N+](CC)Cc3cccc(S(=O)(=O)O)c3)C=C2)c2ccccc2S(=O)(=O)[O-])cc1`, the result was inactive.

On to `CCCCOC(=O)CC(CC(=O)OCCCC)(OC(C)=O)C(=O)OCCCC`, for which the result was inactive. With `O=c1c(-c2ccc(O)cc2)coc2cc(O)cc(O)c12`, the outcome was inactive. On to `CN(C)C(=O)C1(N2CCCCC2)CCN(CC[C@@]2(c3ccc(Cl)c(Cl)c3)CN(C(=O)c3ccccc3)CCO2)CC1`, for which the AC50 is 25.4 µM (active). Consider `CCCCOC(=O)c1ccc(O)cc1`, for which the outcome was inactive.

With `O=C1CCC(C2CCCCC2)CC1`, the half-maximal activity concentration (AC50) was 20.7 µM (active). As to `CCO[Si](CCCNC(N)=O)(OCC)OCC`, the outcome was inactive. On to `CCCCCCCCCCCCO`, for which the AC50 was 15.4 µM (active).

Regarding `C[C@]12CC[C@@H]3c4ccc(O)cc4CC[C@H]3[C@@H]1CCC2=O`, the result was inactive. In the case of `CC/C(=C(/CC)c1ccc(O)cc1)c1ccc(O)cc1`, the AC50 was 11.4 µM (active).

On to `CCCCCc1ccc(N)cc1`, for which the result was inactive. The same measure, in the same setting: as for `CN1C(=O)CC[C@H]1c1cccnc1`, the entry is “inactive”. As for `O=C(O)Cc1cc(I)c(Oc2ccc(O)c(I)c2)c(I)c1`, the AC50 was 8.91 µM (active).

As for `CCCCCCCCCCCC[N+](C)(C)C`, the AC50 was 2.57 µM (active). For `CCCCCCCCCC(=O)O`, the result was inactive. For the molecule `Cc1cc(F)ccc1-c1cc(N2CC[C@@H](O)[C@H]2CO)ncc1N(C)C(=O)C(C)(C)c1cc(C(F)(F)F)cc(C(F)(F)F)c1`, the AC50 was 24.1 µM (active).

On to `CC(C)(C)c1csc(-c2cc3cc(OCc4ccccc4CC(=O)O)ccc3o2)n1`, for which the concentration at half-maximal activity (AC50) is 3.19 µM (active). The same measure, in the same setting: as for `CC(=O)N1CCN(c2ccc(OC[C@H]3CO[C@](Cn4ccnc4)(c4ccc(Cl)cc4Cl)O3)cc2)CC1`, the figure is 14 µM (active); as for `CN(C)c1ccc(C(=C2C=CC(=[N+](C)C)C=C2)c2ccc(N(C)C)cc2)cc1`, 0.148 µM (active); as for `O=C(Nc1ccc(Cl)cc1)Nc1ccc(Cl)c(Cl)c1`, 0.148 µM (active). For the molecule `CCCCCCCCN(C)CCCCCCCC`, the result was inactive.

Regarding `c1ccc2ccccc2c1`, the result was inactive.

For `CCCCCCCCCCCO`, the half-maximal activity concentration (AC50) was 31.6 µM (active).

Turning to `CC[C@@H]1C[C@H](N(Cc2cc(C(F)(F)F)cc(C(F)(F)F)c2)C(C)=O)c2cc(C(F)(F)F)ccc2N1C(=O)OC(C)C`, the result was inactive. Regarding `CCCCCCCC[Si](OCC)(OCC)OCC`, the concentration at half-maximal activity (AC50) is 20 µM (active). `COCC(C)OCC(C)OCC(C)O` (configuration not stated): the outcome was inactive.

`Cc1oc2c(NC(=O)c3c(Cl)cccc3Cl)cccc2c1C(C)(C)O`: the AC50 was 20 µM (active).

Consider `Clc1cc(Cl)c2c(c1)N=C1CCCCCN1C2`, for which the result was inactive. The same measure, in the same setting: with `O=C(O)Cn1c(=O)n(Cc2ccc(Br)cc2F)c(=O)c2ccc(Cl)cc21` the entry was “inactive”; with `Oc1ccccc1`, “inactive”; with `OC12N=C(c3ccccc3)SC1Cc1cc(Cl)ccc12` (configuration not stated), “inactive”. Still for that read-out and setting: with `Cc1ccc(C(C)C)cc1` the entry was “inactive”; with `Cc1cn([C@H]2C[C@H](N=[N+]=[N-])[C@@H](CO)O2)c(=O)[nH]c1=O`, “inactive”. On to `NC(=O)c1nc(-c2cccc(-c3cc(F)ccc3OCC(F)(F)C(F)(F)F)c2)n[nH]1`, for which the AC50 is 17.7 µM (active). For the molecule `CCCOC(=O)c1cc(O)c(O)c(O)c1`, the outcome was inactive.

In the case of `O=CCCCC=O`, the half-maximal activity concentration (AC50) is 33.6 µM (active). With `COc1cc(C(=O)NC2CCN(C)CC2)ccc1Nc1ncc2c(n1)N(C1CCCC1)CC(F)(F)C(=O)N2C`, the AC50 is 19 µM (active).
